The results in this text go back to ChEMBL document CHEMBL3433997, “St. Jude Leishmania screening dataset” (2016).

As usually defined, the inhibition is the drop in the measured response relative to a control, in per cent.

Chain of Solute carrier family 2, facilitated glucose transporter member 1 (Homo sapiens) (P11166 whole entry): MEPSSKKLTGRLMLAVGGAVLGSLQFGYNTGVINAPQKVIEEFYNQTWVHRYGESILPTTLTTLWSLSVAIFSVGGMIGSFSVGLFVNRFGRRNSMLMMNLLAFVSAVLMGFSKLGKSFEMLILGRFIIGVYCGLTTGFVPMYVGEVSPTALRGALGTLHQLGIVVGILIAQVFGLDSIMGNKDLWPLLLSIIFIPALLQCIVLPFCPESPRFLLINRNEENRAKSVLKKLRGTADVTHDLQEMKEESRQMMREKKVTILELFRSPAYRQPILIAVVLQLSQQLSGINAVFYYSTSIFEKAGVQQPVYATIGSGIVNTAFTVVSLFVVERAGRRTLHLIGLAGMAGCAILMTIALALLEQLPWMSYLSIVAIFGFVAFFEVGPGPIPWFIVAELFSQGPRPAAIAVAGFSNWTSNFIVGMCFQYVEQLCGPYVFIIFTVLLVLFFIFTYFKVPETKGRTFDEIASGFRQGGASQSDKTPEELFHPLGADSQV

The experiment addresses Solute carrier family 2, facilitated glucose transporter member 1 (Homo sapiens) (UniProt P11166). The experiment in a line: ST_JUDE_LEISH: Cytotoxicity at 2uM final concentration against transgenic Leishmania Mexicana promastigotes LmGLUT1 that are glucose transport deficient and complemented with the human glucose transporter GLUT1. Activity is measured by DNA content using SYBR green in vitro. The experiment is classed as functional.
Regarding `COc1ccc(-c2cccc(NC(=O)c3cccc(Cl)c3)c2)cc1CN1CCC(O)CC1`, the inhibition turned out to be 8.59%.

With `Nc1ncc(-c2ccsc2)cc1-c1nc2ccccc2[nH]1`, the inhibition was 2.86%. For `COc1cccc(CN2CCCC(OC(c3ccccc3)c3ccccc3)C2)c1O` (stereo not given), the inhibition stood at 1%.

With `c1ccc(CCNc2nc(NCC(c3ccccc3)c3ccccc3)c3nc[nH]c3n2)cc1`, the inhibition came to 4.2%. To `COc1cccc(COCC(O)CN(CCc2ccccn2)C(=O)c2ccccc2F)c1` (stereo not given) belongs 2.13%; to `Cc1cccc(-n2nc(C)c3c2NC(=O)CC3C(=O)c2ccc(Cl)s2)c1` (stereo not given), 1.99%. For `Cc1ccccc1C(=O)NC(NC(=S)Nc1ccc([N+](=O)[O-])cc1)C(Cl)(Cl)Cl` (stereo not given) the value was 0.54%; for `O=C(/C=C/c1ccc(Cl)c(Cl)c1)NCCCCCN1CCCN(C(=O)Nc2ccc(F)c(F)c2)CC1`, 2.67%. Consider `CNC(=O)c1ccccc1Nc1nc(Nc2ccc(CCN3CCN(C)CC3)cc2)ncc1Cl`, for which the inhibition was found to be 74.6%.

As for `COc1ccc2ccccc2c1CCCCN1CCN(CC(c2ccc(F)cc2)N2CCC2)CC1` (stereo not given), the inhibition is 4.25%.

As to `COc1cc(NC(=O)Nc2cccc3ccccc23)c(OC)cc1Cl`, the inhibition was determined as 5.02%.

`COc1ccc(C(=O)COc2cccc(/C=C/C(=O)O)c2)cc1OC`: the inhibition turned out to be 0.26%. To `CN=C(NC)c1cccc(NC(=O)C=Cc2ccc(C=CC(=O)Nc3cccc(C(=NC)NC)c3)cc2)c1` belongs 0.52%. As to `c1ccc(-n2ncc(CNCc3ccc(-c4cccc(-c5nc6ccccc6[nH]5)c4)cc3)n2)cc1`, the inhibition stood at 1.76%. As to `O=C(Nc1ccc(Cn2ncc(N3CCNCC3)c(Cl)c2=O)cc1)Nc1ccc(-c2ccccc2)cc1`, the inhibition was found to be 4.36%.

Take `O=C(NCCCCN1CCC(c2ccc3c(c2OCC2COCO2)CCCC3)CC1)c1ccc(-c2ccc(C(F)(F)F)cc2)cc1` (stereo not given): the inhibition is -0.33%.

For the compound `CC(C)(C)c1ccc(NC(=O)c2cccc(CN3CCN(Cc4cccc(O)c4)CC3)c2)cc1`, the inhibition is 0.93%. For `COc1ccc2ccccc2c1C=NN=c1cc(C)[nH]c2c(C)cccc12` the value was 1.52%; for `CCCc1cc(Cc2cnc(N)nc2N)cc(CCC)c1OCCCCC(=O)O`, 1.12%; for `Cc1cccc2nc(-c3ccc(-c4ccc(CNCCc5ccncc5)cc4)cc3)[nH]c12`, 13.2%.

For the compound `O=C(NCCCCN1CCN(c2cccc3c2OCCO3)CC1)c1ccc(NC(=O)c2cc(Cl)cc(Cl)c2)cc1`, the inhibition turned out to be 2.62%. To `O=C(Cc1c[nH]cn1)Nc1cccc(-c2ccc(-c3nc4cc(C(F)(F)F)ccc4[nH]3)s2)c1` belongs -5.22%. For `COc1ccc(CN2CCCC(C(=O)c3ccc(C(F)(F)F)cc3)C2)c(O)c1` (stereo not given) the value was 4.79%; for `CS(=O)(=O)CCNc1cc(N2CCc3ncnc(Nc4ccc(OCc5cccc(F)c5)c(Cl)c4)c3C2)ncn1`, -0.04%; for `CCCC(N)C(=O)NC1CCN(c2c(F)c(N)c3c(=O)c(C(=O)O)cn4c3c2Oc2ccccc2-4)C1` (stereo not given), 82.5%. Turning to `CCN(CC)CCN(Cc1ccc(-c2ccc(C(F)(F)F)cc2)cc1)C(=O)Cn1c(CCc2cccc(C#N)c2)nc(=O)c2ccccc21`, the inhibition amounted to 2.68%. `CC(=O)c1c[nH]c2ccc(/C=C/C(=O)NC3CCC(CCN4CCc5ccc(C#N)cc5CC4)CC3)cc12` (stereo not given): the inhibition was 19.5%. `CCOc1ccccc1NC(=O)C(Sc1nc(C)cc(C)c1C#N)c1ccccc1` (stereo not given): the inhibition stood at 6.11%.

For `CC(C)N1CCC(NCc2ccc(-c3ccc(Cl)cc3)cc2)CC1`, the inhibition came to 11.6%. Consider `Cc1ccccc1C1CCN(C2CCC(NC(=O)/C=C/c3cccc(Cl)c3Cl)CC2)CC1` (stereo not given), for which the inhibition was found to be 4.12%. As for `Cc1cccc2nc(-c3ccc(-c4cccc(NCc5cn6cccnc6n5)c4)cc3)[nH]c12`, the inhibition came to 2.03%.

Consider `COc1cccc(NC(=O)c2cc(Br)cc(N3CCN(c4ccncc4)CC3)c2)c1`, for which the inhibition amounted to 2.41%.

Regarding `CCCC(CNCc1cccc(I)c1)CNc1cc(=O)c2ccccc2[nH]1` (stereo not given), the inhibition turned out to be 1.04%. `CC1CN(Cc2cccc(-c3ccc(-c4nc5cc(F)ccc5[nH]4)cc3)c2)CC(C)O1` (stereo not given): the inhibition is 3.14%.

In the case of `CCc1cn(CC(=O)N(CCOc2ccc(-c3ccc(C(F)(F)F)cc3)cc2)CCN(CC)CC)c(SCc2ccc(F)cc2)nc1=O`, the inhibition was determined as 0.38%. To `CCN(CC)CCN(Cc1ccc(-c2ccc(C(F)(F)F)cc2)cc1)C(=O)Cn1c(CCC2CCCCC2)nc(=O)c2ccccc21` belongs 0.48%; to `Clc1nc2ccccn2c1C=Cc1ccc2ccccc2n1`, 2.64%; to `CS(=O)(=O)CCN(CCS(C)(=O)=O)Cc1ccc(-c2ccc3ncnc(Nc4ccc(OCc5cccc(F)c5)c(Cl)c4)c3c2)o1`, 2%. To `COc1ccc(S(=O)(=O)NC2CCN(CCCOc3ccnc4cc(Cl)ccc34)C2)cc1OC` (stereo not given) belongs 3.41%.

As for `COc1cccc(-c2ccc3c(-c4cccc(S(C)(=O)=O)c4)cnc(N)c3c2)c1`, the inhibition was found to be 8.21%.
